Experimental findings from PubChem BioAssay AID589 (National Center for Advancing Translational Sciences (NCATS), 2007) are described below.

Screen size: about 59,000 compounds; about 6,200 (11%) were called active. Not shown: some 9% with an inconclusive outcome. Cut-off read from the data, not from the text of the source: active = max dye-equivalent concentration above about 10 nM; inconclusive = mostly about 1.1 nM to 9.6 nM; inactive = weaker than that. Only a selection was taken, and actives are over-represented in it overall.

The assay is described as follows: qHTS Assay for Spectroscopic Profiling in 4-MU Spectral Region. Particulars: compound autofluorescence, 340/450 nm, 4-MU equivalents; hits give high values. The text has this:
NIH Molecular Libraries Screening Centers Network [MLSCN] NIH Chemical Genomics Center [NCGC] […] Occasionally, the artifactual effect may originate from the compounds own spectral or other biophysical properties which generally tend to track its assay concentration. Pre-screening/profiling the library with respect to the compounds spectral properties should help one exclude false positives early on. While the most informative fluorescent profiling data set is obtained by performing a full excitation and emission scan of each well by using a monochromator-based plate reader, such an approach is practical only on a very limited scale as scanning each well requires long time. An alternative approach, applied here, is to perform plate reader scans using selected excitation and emission wavelength pairs to generate a multidimensional relational database that correlates compound concentration and the respective relative fluorescence intensity at a given wavelength set. A standard curve of 4-methylumbelliferone (4-MU) present on each plate as six-point concentration series, was used to compute a normalized fluorescence response, termed dye-equivalent concentration, for each compound at each concentration.
NCGC Assay Protocol Summary: Buffer: 100 mM Tris buffer, pH 8.0 Dye standard plate: The wells in columns 1 through 4 of a Kalypsys polypropylene 1536-well compound plate were filled with standard solutions of fluorophore corresponding to the spectral region of interest. Solutions of 4-MU were placed in the following wells: A1, B1: 3 mM, A2, B2: 300 uM, A3, B3: 30 uM, A4, B4: zero (DMSO), C1, D1: 3 uM, C2, D2: 900 nM, C3, D3: 300 nM, C4, D4: zero (DMSO). Assay Steps: Six uL of buffer were dispensed to 1536-well Greiner black plates. Compounds and dye standards (23 nL) were transferred via Kalypsys PinTool. The plates were incubated for 15 min at room temperature, and then read on ViewLux (Perkin-Elmer) High-throughput CCD imager using 340 nm and 450 nm excitation and emission filter set. Keywords: NIH Roadmap, MLSCN, MLI, MLSMR, qHTS, NCGC, Fluorescent Profiling, 4MU, 4-MU
Turning to `CCOC(=O)c1sc(NC(=O)c2cc(S(=O)(=O)N3CCOCC3)ccc2C)nc1C`, the max dye-equivalent concentration entry is “inactive”.
Take `CCNC(=O)c1c(O)c2cccc3c2n(c1=O)CC3`: the max dye-equivalent concentration is 17 nM (active).
As for `C=CCOc1ccc(/C=N/n2cncn2)cc1OC`, the entry is “inactive”; as for `Nc1ccc2c3c(cccc13)C(=O)NC2=O`, “inactive”.
With `COC(=O)CN(c1cccc(C(C)=O)c1)S(C)(=O)=O`, the max dye-equivalent concentration entry was “inactive”.
Take `COCCn1c(=O)c(CCc2ccccc2)nc2cncnc21`: the max dye-equivalent concentration was 83 nM (active).
As for `CC(=O)O[C@]1(C(C)=O)CC[C@@H]2[C@@H]3C=C(C)C4=CC(=O)CC[C@@]4(C)[C@H]3CC[C@]21C`, the max dye-equivalent concentration entry was “inactive”.
For the compound `CCCCOc1ccc(-c2nnc(-c3ccco3)o2)cc1`, the max dye-equivalent concentration result was “inactive”.
Consider `CCOC(=O)N1CCN(CC(=O)c2c(C)[nH]c3ccccc23)CC1`, for which the max dye-equivalent concentration entry was “inactive”.
As for `COc1ccc(C(=O)n2nc(-c3ccc(C)cc3)nc2N)cc1OC`, the max dye-equivalent concentration was 35 nM (active).
Regarding `O=c1[nH]c(CSc2ncc(-c3ccc(F)cc3)n2Cc2ccco2)nc2ccccc12`, the max dye-equivalent concentration entry is “inactive”.
On to `O=C1CCCc2c1[nH]c1ccc(Br)cc21`, for which the max dye-equivalent concentration result is “inactive”.
As for `CCOC(=O)c1c(C)[nH]c(C(=O)NCc2ccccc2OC)c1C`, the max dye-equivalent concentration entry is “inactive”.
As to `CCCC(NC(=O)c1ccccc1)c1nc2ccccc2n1Cc1ccc(C(=O)OC)o1` (stereo not drawn), the max dye-equivalent concentration result was “inactive”.
As for `CC(C)C(=O)N1c2ccccc2NC2=C(C(=O)CCC2)C1c1ccc(N(C)C)cc1` (stereo not drawn), the entry is “inactive”; as for `CN(C)/C=C/c1c(C#N)c(=O)ncn1Cc1ccccc1`, “inactive”.
The entry for `CCCOP(=O)(c1ccc(N(C)C)cc1)C(O)c1cc(OC)c(OC)c(OC)c1` (stereo not drawn) is “inactive”; for `O=C(COc1ccc2oc3c(c2c1)CCCC3)Nc1ccccn1` it is “inactive”.
For `CCN(CC)S(=O)(=O)c1ccc2nc(COC(=O)c3n[nH]c4ccccc34)[nH]c2c1`, the max dye-equivalent concentration entry was “inactive”.
For `COC(=O)[C@H](C)NC(=O)Nc1ccc(OC(F)(F)F)cc1`, the max dye-equivalent concentration result is “inactive”.
As for `CC1(N2CCOCC2)CC2(O)C(=[N+]1[O-])CCc1nonc12` (stereo not drawn), the entry is “inactive”.
As for `CCOC(=O)c1c(NC(=O)CSc2nnc(C)c(=O)[nH]2)sc2c1CCC2`, the max dye-equivalent concentration entry was “inactive”.
Turning to `COc1ccc(C[C@H](N)C(=O)N[C@@H]2[C@H](O)[C@H](n3cnc4c(N(C)C)ncnc43)O[C@@H]2CO)cc1`, the max dye-equivalent concentration entry is “inactive”.
As for `CCOc1ccccc1-n1c(SCC(=O)NCc2ccco2)nnc1-c1ccncc1`, the entry is “inactive”.
Consider `CCOc1ccc2cc(C#N)c(SCC(=O)OC)nc2c1`, for which the max dye-equivalent concentration was 37 nM (active).
On to `Cn1c(=O)c(-c2ccccc2)nc2cnc(N3CCNCC3)nc21`, for which the max dye-equivalent concentration was 270 nM (active).
Turning to `CN(CC(=O)NC1CCCCC1)S(=O)(=O)c1ccc(Br)s1`, the max dye-equivalent concentration result was “inactive”.
Regarding `Fc1ccc(-c2nnc3sc(-c4ccc5c(c4)OCO5)nn23)cc1`, the max dye-equivalent concentration is 26 nM (active).
As for `O=C(CNS(=O)(=O)c1cccc(C(F)(F)F)c1)Nc1ccccc1F`, the entry is “inactive”.
As for `CC(=O)N1CCC(C(=O)Nc2nc(-c3ccccc3)ns2)CC1`, the figure is 1800 nM (active).
On to `c1ccc2c(c1)OCC(c1nn3cnnc3s1)O2` (stereo not drawn), for which the max dye-equivalent concentration result is “inactive”.
The figure for `COc1ccc(-c2cc3ccc(OCc4nn[nH]n4)cc3oc2=O)cc1` is 8100 nM (active).
On to `C/C(Cl)=C\Cn1c(Nc2cccc(C)c2)nc2c1c(=O)n(C)c(=O)n2C`, for which the max dye-equivalent concentration result is “inactive”.
As to `CCCN1CC=C2C(C#N)=C(N)C(C#N)(C#N)C(c3cc(OC)ccc3OC)C2C1` (stereo not drawn), the max dye-equivalent concentration was 120 nM (active).
For the compound `O=C(O)[C@H](CCc1ccccn1)c1ccccc1`, the max dye-equivalent concentration result is “inactive”.
Consider `COc1ccc(-c2nn(-c3ccccc3)cc2C(=O)Nc2nc(CC(C)=O)ns2)cc1`, for which the max dye-equivalent concentration entry is “inactive”.
As for `O=C1CC(c2cccc(Br)c2)C2=C(CCCC2=O)N1` (stereo not drawn), the max dye-equivalent concentration was 43 nM (active).
Regarding `Cc1ccc2nc(NC3=NCN(CCc4ccccc4)CN3)nc(C)c2c1`, the max dye-equivalent concentration result was “inactive”.
For `CCN1CCc2c(C#N)c(NCc3ccccc3)nc(NCCO)c2C1`, the max dye-equivalent concentration is 430 nM (active).
As for `CCCCNc1nc2c(c(=O)[nH]c(=O)n2C)n1CCOc1ccccc1`, the entry is “inactive”.
On to `CC(C)n1c(SCC(=O)Nc2ccccc2N2CCCCC2)nc2c1c(=O)n(C)c(=O)n2C`, for which the max dye-equivalent concentration result is “inactive”.
Consider `O=C(c1ccco1)N1CCN(C(=O)c2ccc(COc3ccc(F)cc3)o2)CC1`, for which the max dye-equivalent concentration result is “inactive”.
For `CCCC(CCC(=O)OC)(C(=O)OCC)c1csc(N)n1` (stereo not drawn), the max dye-equivalent concentration entry is “inactive”.
For `Cc1ccc(C(=O)NC2CCN(C(=O)N3CCOCC3)CC2)cc1`, the max dye-equivalent concentration entry is “inactive”.
As for `O=C(c1cccs1)N1CCC(c2nc3ccccc3s2)CC1`, the entry is “inactive”; as for `O=C1CCC(C(=O)Nc2ccc(OC(F)F)cc2)N1` (stereo not drawn), 18 nM (active); as for `COC(=O)C1=C(N)Oc2cc(C)oc(=O)c2C1c1cccnc1` (stereo not drawn), “inactive”.
As for `CCN(Cc1nc2ccccc2c(=O)[nH]1)Cc1cc(=O)oc2cc(C)c(C)cc12`, the entry is “inactive”; as for `CCCC(=O)Nc1c(O)c2ccccc2[nH]c1=O`, “inactive”; as for `CC(=O)c1sc2nc(SCC(=O)N3CCCCC3)[nH]c(=O)c2c1C`, “inactive”.
`O=C(Nc1cccc(NC(=O)N2CCN(c3ccccc3)CC2)c1)N1CCN(c2ccccc2)CC1`: the max dye-equivalent concentration result is “inactive”.
As for `COc1ccccc1NC(=O)c1ccc(C)s1`, the entry is “inactive”.
As for `O=C(CN1CCOCC1)Nc1ccc(NC(=O)CN2CCOCC2)c(Cl)c1`, the max dye-equivalent concentration result was “inactive”.
